# Read-outs that look alike come from different tables or passages of the source.
# What was measured:
# [1] = test system: PRKAG1; settings: read-out: apparent Kd, n = 1
# [2] = test system: PRKD1; settings: read-out: apparent Kd, n = 1
# [3] = compound concentrations:100 nM and 1000 nM (sheet 'Lestaurtinib' of Supplementary Table 1),run:Lestaurtinib_02443_R3,Plate:MR009
# [4] = compound concentrations:100 nM and 1000 nM (sheet 'Lestaurtinib' of Supplementary Table 1),run:Lestaurtinib_02473_R2,Plate:MR010
# [5] = compound concentrations:100 nM and 1000 nM (sheet 'Lestaurtinib' of Supplementary Table 1),run:Lestaurtinib_02584_R2,Plate:MR017
# [6] = compound concentrations:100 nM and 1000 nM (sheet 'Lestaurtinib' of Supplementary Table 1),run:Lestaurtinib_02601_R1,Plate:MR018
# [7] = compound concentrations:100 nM and 1000 nM (sheet 'Lestaurtinib' of Supplementary Table 1),run:Lestaurtinib_02748_R3,Plate:MR024
substance,measurement,setting,value
Lestaurtinib,potency estimated from few doses,"[1]; compound concentrations:100 nM and 1000 nM (sheet 'Lestaurtinib' of Supplementary Table 1),run:Lestaurtinib_02438_R3,Plate:MR008",1600 nM
same,potency estimated from few doses,[1]; [3],935 nM
same,potency estimated from few doses,[1]; [4],859 nM
same,potency estimated from few doses,"[1]; compound concentrations:100 nM and 1000 nM (sheet 'Lestaurtinib' of Supplementary Table 1),run:Lestaurtinib_02473_R3,Plate:MR010",835 nM
same,potency estimated from few doses,"[1]; compound concentrations:100 nM and 1000 nM (sheet 'Lestaurtinib' of Supplementary Table 1),run:Lestaurtinib_02482_R2,Plate:MR011",1580 nM
same,potency estimated from few doses,"[1]; compound concentrations:100 nM and 1000 nM (sheet 'Lestaurtinib' of Supplementary Table 1),run:Lestaurtinib_02487_R1,Plate:MR012",365 nM
same,potency estimated from few doses,"[1]; compound concentrations:100 nM and 1000 nM (sheet 'Lestaurtinib' of Supplementary Table 1),run:Lestaurtinib_02566_R3,Plate:MR014",79.5 nM
same,potency estimated from few doses,"[1]; compound concentrations:100 nM and 1000 nM (sheet 'Lestaurtinib' of Supplementary Table 1),run:Lestaurtinib_02584_R1,Plate:MR017",798 nM
same,potency estimated from few doses,[1]; [5],936 nM
same,potency estimated from few doses,[1]; [6],963 nM
same,potency estimated from few doses,"[1]; compound concentrations:100 nM and 1000 nM (sheet 'Lestaurtinib' of Supplementary Table 1),run:Lestaurtinib_02606_R2,Plate:MR019",1240 nM
same,potency estimated from few doses,"[1]; compound concentrations:100 nM and 1000 nM (sheet 'Lestaurtinib' of Supplementary Table 1),run:Lestaurtinib_02624_R2,Plate:MR020",876 nM
same,potency estimated from few doses,"[1]; compound concentrations:100 nM and 1000 nM (sheet 'Lestaurtinib' of Supplementary Table 1),run:Lestaurtinib_02624_R3,Plate:MR020",1320 nM
same,potency estimated from few doses,[1]; [7],1790 nM
same,potency estimated from few doses,"[1]; compound concentrations:100 nM and 1000 nM (sheet 'Lestaurtinib' of Supplementary Table 1),run:Lestaurtinib_02752_R2,Plate:MR025",818 nM
same,potency estimated from few doses,"[1]; compound concentrations:100 nM and 1000 nM (sheet 'Lestaurtinib' of Supplementary Table 1),run:Lestaurtinib_02752_R3,Plate:MR025",954 nM
same,potency estimated from few doses,"[1]; compound concentrations:100 nM and 1000 nM (sheet 'Lestaurtinib' of Supplementary Table 1),run:Lestaurtinib_02768_R2,Plate:MR028",1540 nM
same,potency estimated from few doses,"[1]; compound concentrations:100 nM and 1000 nM (sheet 'Lestaurtinib' of Supplementary Table 1),run:Lestaurtinib_02768_R3,Plate:MR028",852 nM
same,potency estimated from few doses,"[1]; compound concentrations:100 nM and 1000 nM (sheet 'Lestaurtinib' of Supplementary Table 1),run:Lestaurtinib_02795_R2,Plate:MR022",1330 nM
same,potency estimated from few doses,"[1]; compound concentrations:100 nM and 1000 nM (sheet 'Lestaurtinib' of Supplementary Table 1),run:Lestaurtinib_02802_R1,Plate:MR029",1150 nM
same,potency estimated from few doses,"[1]; compound concentrations:100 nM and 1000 nM (sheet 'Lestaurtinib' of Supplementary Table 1),run:Lestaurtinib_02802_R2,Plate:MR029",1430 nM
same,potency estimated from few doses,"[1]; compound concentrations:100 nM and 1000 nM (sheet 'Lestaurtinib' of Supplementary Table 1),run:Lestaurtinib_02896_R3,Plate:MR030",700 nM
same,potency estimated from few doses,"[1]; compound concentrations:100 nM and 1000 nM (sheet 'Lestaurtinib' of Supplementary Table 1),run:Lestaurtinib_03252_R1,Plate:MR032",744 nM
same,potency estimated from few doses,"[1]; compound concentrations:100 nM and 1000 nM (sheet 'Lestaurtinib' of Supplementary Table 1),run:Lestaurtinib_03260_R1,Plate:MR033",860 nM
same,potency estimated from few doses,"[1]; compound concentrations:100 nM and 1000 nM (sheet 'Lestaurtinib' of Supplementary Table 1),run:Lestaurtinib_03260_R2,Plate:MR033",760 nM
same,potency estimated from few doses,"[2]; compound concentrations:100 nM and 1000 nM (sheet 'Lestaurtinib' of Supplementary Table 1),run:Lestaurtinib_02364_R3,Plate:MR002",131 nM
same,potency estimated from few doses,"[2]; compound concentrations:100 nM and 1000 nM (sheet 'Lestaurtinib' of Supplementary Table 1),run:Lestaurtinib_02443_R2,Plate:MR009",226 nM
same,potency estimated from few doses,[2]; [3],271 nM
same,potency estimated from few doses,"[2]; compound concentrations:100 nM and 1000 nM (sheet 'Lestaurtinib' of Supplementary Table 1),run:Lestaurtinib_02473_R1,Plate:MR010",248 nM
same,potency estimated from few doses,[2]; [4],235 nM
same,potency estimated from few doses,"[2]; compound concentrations:100 nM and 1000 nM (sheet 'Lestaurtinib' of Supplementary Table 1),run:Lestaurtinib_02496_R2,Plate:MR013",47.1 nM
same,potency estimated from few doses,"[2]; compound concentrations:100 nM and 1000 nM (sheet 'Lestaurtinib' of Supplementary Table 1),run:Lestaurtinib_02566_R1,Plate:MR014",253 nM
same,potency estimated from few doses,[2]; [5],206 nM
same,potency estimated from few doses,"[2]; compound concentrations:100 nM and 1000 nM (sheet 'Lestaurtinib' of Supplementary Table 1),run:Lestaurtinib_02584_R3,Plate:MR017",278 nM
same,potency estimated from few doses,[2]; [6],99.8 nM
same,potency estimated from few doses,"[2]; compound concentrations:100 nM and 1000 nM (sheet 'Lestaurtinib' of Supplementary Table 1),run:Lestaurtinib_02606_R1,Plate:MR019",131 nM
same,potency estimated from few doses,"[2]; compound concentrations:100 nM and 1000 nM (sheet 'Lestaurtinib' of Supplementary Table 1),run:Lestaurtinib_02606_R3,Plate:MR019",135 nM
same,potency estimated from few doses,"[2]; compound concentrations:100 nM and 1000 nM (sheet 'Lestaurtinib' of Supplementary Table 1),run:Lestaurtinib_02724_R3,Plate:MR021",41.4 nM
same,potency estimated from few doses,"[2]; compound concentrations:100 nM and 1000 nM (sheet 'Lestaurtinib' of Supplementary Table 1),run:Lestaurtinib_02741_R1,Plate:MR023",13.3 nM
same,potency estimated from few doses,"[2]; compound concentrations:100 nM and 1000 nM (sheet 'Lestaurtinib' of Supplementary Table 1),run:Lestaurtinib_02741_R3,Plate:MR023",17.5 nM
same,potency estimated from few doses,"[2]; compound concentrations:100 nM and 1000 nM (sheet 'Lestaurtinib' of Supplementary Table 1),run:Lestaurtinib_02748_R2,Plate:MR024",208 nM
same,potency estimated from few doses,[2]; [7],254 nM
same,potency estimated from few doses,"[2]; compound concentrations:100 nM and 1000 nM (sheet 'Lestaurtinib' of Supplementary Table 1),run:Lestaurtinib_02795_R3,Plate:MR022",193 nM
